# The sample as a whole holds a higher share of hits than the screen did.
# Dicer processing: inhibitors of human Dicer processing of pre-microRNA; Q9UPY3; z-score at 25 µM; 47,000 compounds, 6% hits; AID 1347074; cat-ELCCA pre-miR-21 Dicer processing, chemiluminescence; stronger effect = higher value; in the data active means z-score above about 3, passing the limit was not always enough;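 further: plate controls were vehicle for no effect and no enzyme for full effect; higher signal means more uncleaved substrate so more Dicer inhibition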
# Target sequence (Q9UPY3 whole entry, looked up): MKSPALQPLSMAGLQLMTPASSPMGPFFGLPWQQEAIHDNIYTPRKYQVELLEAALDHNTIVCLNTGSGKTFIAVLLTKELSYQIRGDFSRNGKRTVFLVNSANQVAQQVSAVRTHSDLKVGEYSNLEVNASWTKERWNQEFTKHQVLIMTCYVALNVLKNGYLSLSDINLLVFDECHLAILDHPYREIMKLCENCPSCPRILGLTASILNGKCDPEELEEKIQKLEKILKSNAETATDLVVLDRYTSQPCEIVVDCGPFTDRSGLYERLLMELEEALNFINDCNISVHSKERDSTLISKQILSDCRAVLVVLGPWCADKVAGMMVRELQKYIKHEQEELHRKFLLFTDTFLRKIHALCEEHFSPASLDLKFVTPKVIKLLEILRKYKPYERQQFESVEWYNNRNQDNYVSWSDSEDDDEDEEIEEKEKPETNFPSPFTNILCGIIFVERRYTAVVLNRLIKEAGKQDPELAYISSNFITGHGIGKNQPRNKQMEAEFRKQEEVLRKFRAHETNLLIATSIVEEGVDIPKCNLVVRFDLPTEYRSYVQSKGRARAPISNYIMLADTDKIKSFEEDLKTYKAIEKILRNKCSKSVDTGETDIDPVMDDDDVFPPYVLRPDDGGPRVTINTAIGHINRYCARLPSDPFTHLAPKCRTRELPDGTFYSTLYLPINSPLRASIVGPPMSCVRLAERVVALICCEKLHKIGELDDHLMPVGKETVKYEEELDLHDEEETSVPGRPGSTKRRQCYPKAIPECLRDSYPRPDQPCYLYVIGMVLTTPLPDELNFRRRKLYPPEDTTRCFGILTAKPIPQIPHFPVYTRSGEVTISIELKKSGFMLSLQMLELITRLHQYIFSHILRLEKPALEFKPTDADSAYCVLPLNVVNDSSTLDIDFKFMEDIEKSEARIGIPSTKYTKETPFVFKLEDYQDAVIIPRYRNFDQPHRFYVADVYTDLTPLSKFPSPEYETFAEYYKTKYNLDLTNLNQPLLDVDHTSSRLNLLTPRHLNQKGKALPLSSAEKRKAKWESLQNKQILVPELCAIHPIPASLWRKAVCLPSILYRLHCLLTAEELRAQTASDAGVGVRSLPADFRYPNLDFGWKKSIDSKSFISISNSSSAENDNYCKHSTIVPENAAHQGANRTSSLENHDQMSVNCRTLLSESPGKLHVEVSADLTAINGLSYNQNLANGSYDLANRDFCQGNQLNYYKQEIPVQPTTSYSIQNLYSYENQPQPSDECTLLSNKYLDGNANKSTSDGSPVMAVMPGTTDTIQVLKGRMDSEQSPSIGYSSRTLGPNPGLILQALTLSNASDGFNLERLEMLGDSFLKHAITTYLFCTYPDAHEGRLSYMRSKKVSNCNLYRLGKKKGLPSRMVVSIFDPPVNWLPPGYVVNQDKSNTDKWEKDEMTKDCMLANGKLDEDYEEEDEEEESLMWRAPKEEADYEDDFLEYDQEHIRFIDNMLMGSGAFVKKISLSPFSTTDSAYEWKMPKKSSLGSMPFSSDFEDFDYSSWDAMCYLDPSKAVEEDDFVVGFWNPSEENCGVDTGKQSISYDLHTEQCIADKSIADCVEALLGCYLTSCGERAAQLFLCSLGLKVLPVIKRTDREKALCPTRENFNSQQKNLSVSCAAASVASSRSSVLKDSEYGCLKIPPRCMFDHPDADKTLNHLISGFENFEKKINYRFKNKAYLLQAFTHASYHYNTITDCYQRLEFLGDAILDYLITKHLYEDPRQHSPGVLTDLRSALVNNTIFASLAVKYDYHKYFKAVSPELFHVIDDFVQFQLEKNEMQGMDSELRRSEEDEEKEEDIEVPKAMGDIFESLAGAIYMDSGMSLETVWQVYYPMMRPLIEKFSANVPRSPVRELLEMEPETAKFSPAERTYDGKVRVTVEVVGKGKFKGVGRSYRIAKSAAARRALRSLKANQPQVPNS
# * marks the source's active call; other numbers are inactive results.
SMILES,Dicer processing
O=c1[nH]c(SCc2ccccc2)nc2c1CCC2,-1
CC1C(c2ccccc2)N(C)C(c2ccccc2)C(C)C1(O)c1ccc(F)cc1 (configuration not stated),-2.4
CC(C)(C)NC(=O)NNc1nc2ccc(Cl)cc2s1,3.7*
COc1cccc(C2C(C(=O)OC3CCCC3)=C(C)NC3=C2C(=O)CC(c2ccccc2)C3)c1OC (configuration not stated),-0.47
O=C(CSc1n[nH]c(=O)n1Cc1ccco1)c1csc2ccccc12,-0.55
COc1ccc(/C=C/c2nc3ccccc3n2C)cc1,1.1
COc1ccc(-c2nc3n(n2)C(c2ccc(Cl)cc2)C2=C(CCCC2=O)N3)cc1 (configuration not stated),0.44
Cc1cccc(OCc2nc(-c3ccncc3)no2)c1C,0.45
CC1(C)c2ccccc2-n2c1cc(O)c(Cc1ccccc1)c2=O,0.2
O=C(Nc1ccccc1)c1cc2ccc3ccccc3c2s1,3.5*
O=S(=O)(c1ccc(NC(=S)N/N=C/c2ccccn2)cc1)N1CCCCC1,4.2*
CCOc1ccc(/C(O)=C2/C(=O)C(=O)N(CCN(C)C)C23C(=O)N(C)c2ccccc23)cc1 (configuration not stated),1.8
COc1ccc(N2C(=O)C3C4C=CC(CC4)C3C2=O)cc1 (configuration not stated),1
C=CCN1C(=O)C2(/C(=C(/O)c3ccc(OCC)cc3)C(=O)C(=O)N2CCN(C)C)c2ccccc21 (configuration not stated),-0.01
COC(=O)c1sc(N2C(=O)c3oc4ccccc4c(=O)c3C2c2cccc(O)c2)nc1C (configuration not stated),3.8*
CC1(C(=O)O)C2C=CC3(CN(c4ccccc4)C(=O)C31)O2 (configuration not stated),5.3*
CCOC(=O)N1CCN(CC(O)COc2cc(C)ccc2C(C)C)CC1 (configuration not stated),3.5*
COc1ccc(C2CC(c3ccccc3O)=NN2)cc1 (configuration not stated),4.2*
Cc1nc(NC(=O)Nc2sc(=S)n(C)c2C)sc1C(=O)Nc1ccccc1,0.79
CSc1nnc(-c2ccc(S(=O)(=O)N3CCOCC3)s2)n1C,2.8
Cc1nc(-c2ccc(S(=O)(=O)N3CCCN(c4nc(-c5ccccc5)ns4)CC3)s2)cs1,0.24
COc1ccc(OC)c(-c2ccn[nH]2)c1OCc1ccccc1,-0.55
Cc1ccc(S(=O)(=O)Nc2cc(C)ccc2C)cc1,0.42
O=C(CCc1ccccc1)NNc1ccc(F)cc1F,-1.4
Nc1ccc2nc(-c3ccc(Cl)cc3)[nH]c2c1,2
SMILES,Dicer processing
CNC(C)CN1c2ccccc2Sc2ccccc21 (configuration not stated),2.6
N#Cc1c(NC(=O)c2ccc(Cl)cc2)sc2c1CCCC2,1.4
COc1ccc2c(c1)CCc1sc(NC(=O)c3cc(C)on3)nc1-2,0.98
Cc1ccc(-c2nc(=O)c3ccccc3o2)cc1,1.6
CCOC(=O)NC(=S)Nc1cc(C(C)(C)C)ccc1NC(C)=O,2.6
O=c1sc(-c2ccccc2)nc(O)c1Cc1ccccc1,0.95
Cc1ccc(NC(=O)NN2CC(=O)N(c3ccc(Cl)cc3)CC2=O)cc1,1.7
N=c1c(C(N)=O)cc2c(=O)n3ccccc3nc2n1Cc1ccco1,1.9
COc1ccc(N2C(=O)CC(NCCc3c[nH]c4ccc(Cl)cc34)C2=O)cc1 (configuration not stated),-0.9
Cc1ccc(CN2C(=O)C(O)(c3c[nH]c4ccccc34)c3cc(Br)ccc32)c(C)c1 (configuration not stated),2
O=C(Nc1ccc(O)cc1)c1cc2n(n1)C(C(F)(F)F)CC(c1ccco1)N2 (configuration not stated),1.2
CCOC(=O)c1cnc(O/N=C(\N)c2ccc(C(F)(F)F)cc2)nc1C(F)(F)F,0.82
Clc1cc2nsnc2cc1Cl,0.42
O=C1CC(NCCc2ccc(Cl)cc2)C(=O)N1c1ccc(Br)cc1 (configuration not stated),4.6*
N#Cc1c(NC(=O)CSc2nnnn2-c2ccccc2)sc2c1CCCC2,-1.4
Cc1ccn2cc(-c3cccc(S(=O)(=O)N(C)C)c3)nc2c1,0.25
CCOC(=O)C1=C(C)Nc2nc3ccccc3n2C1c1sccc1C (configuration not stated),-0.78
Cc1cc(Nc2cccc(O)c2)c2cccc(C)c2n1,1
c1ccc(CCN2Cc3ccccc3C2)cc1,-0.47
CC(=O)Oc1ccc(C2C(C(=O)OCC(C)C)=C(C)NC3=C2C(=O)CC(c2cccs2)C3)cc1 (configuration not stated),0.7
CCOCCOC(=O)C1=C(C)NC2=C(C(=O)CC(c3cccs3)C2)C1c1ccc(O)c(OC)c1 (configuration not stated),5*
CCOC(=O)C(C)Oc1ccc2c(=O)c(Oc3cccc(C)c3)c(C(F)(F)F)oc2c1 (configuration not stated),-0.91
Cc1ccc(S(=O)(=O)NCCC2=CCCCC2)cc1,1.2
O/N=C/C1=C(Cl)c2cc(Cl)ccc2SC1,-0.7
O=C(Cn1cnc([N+](=O)[O-])n1)OCCCc1ccccc1,3.5*
SMILES,Dicer processing
CC1(C)CC(=O)C=C(SCc2ccc(Cl)cc2)S1,4*
Cc1ccc(CSc2nnc(-c3ccc(C(F)(F)F)cn3)s2)cc1,-0.29
O=C(NNC(=S)NCC1CC1)C1CC1,3.4*
CCOC(=O)c1c(NC(=O)COc2ccccc2)sc2c1CC(C)(C)OC2,1
O=C(NCCNc1ccc(C(F)(F)F)cn1)Nc1cccc(Cl)c1Cl,-0.47
CCOC(=O)c1sc(SC)c2c1CC/C(=C\N(C)C)C2=O,-7
COCCOC(=O)C1=C(C)NC2=C(C(=O)CCC2)C1c1cccc2ccccc12 (configuration not stated),0.3
CC(C)N(C(=O)c1ccccc1-c1ccccc1C(=O)N(C(C)C)C(C)C)C(C)C,1.2
C#CCOc1cccc2oc(CCC)cc(=O)c12,-0.2
CCOC(=O)c1cn(C(=O)CCSc2ccc(OC)cc2)nc1N,3
CCOC(=O)c1c(NC(=O)c2ccco2)sc2c1CCC(C)C2 (configuration not stated),3.3*
COc1cccc(-c2nc(-c3ccccc3)no2)c1,3.2
O=C1c2cccnc2C(=O)N1c1cccc(-c2nc3ccccc3o2)c1,2.7
CCc1c(C)nc(N2CCN(Cc3ccc4c(c3)OCO4)CC2)[nH]c1=O,3.9*
CC(C)(C)c1cc2ncnc(NC3CCN(Cc4ccccc4)CC3)c2s1,-0.14
COc1ccc(-c2ncnn2-c2sc3c(c2C#N)CCCC3)cc1OC,-5
CC(C)(C)C(=O)/C(C#N)=C/c1c(Cl)cccc1Cl,-0.78
CCOC(=O)N1CCC(NC(=O)Nc2ccc3c(c2)CCO3)CC1,5*
Cn1c(=O)n(C)c2cc(S(=O)(=O)Nc3ccc(C(=O)O)cc3)ccc21,0.33
Cc1ccc(C)n1-c1ccc(O)c(C(=O)O)c1,33*
CCOC(=O)C1=NN(c2ccccc2)C2(C(=O)c3ccccc3C2=O)C1c1ccc(C)cc1 (configuration not stated),-0.57
CCS(=O)(=O)Nc1cc2c(C(=O)O)c(C)n(S(=O)(=O)CC)c2cc1OC,-2
COc1ccc(C2CC(=O)C3=C(C2)Nc2ccccc2NC3c2ccc(OC(C)=O)cc2)cc1OC (configuration not stated),-0.1
CCCCCOc1ccc(C2C(C(=O)OCC)=C(C)N=C3SC(C)C(=O)N32)cc1 (configuration not stated),-0.16
CCCCCCc1c(O)nc(SCC(=O)O)[nH]c1=O,5.7*
SMILES,Dicer processing
CCN(CC)CCn1c(C)nc2ccccc21,-0.35
O=C1C2C3C=CC(C3)C2C(=O)N1c1ccc(Cc2ccc(N3C(=O)C4C5C=CC(C5)C4C3=O)cc2)cc1 (configuration not stated),0.54
Cc1ccc(C(C)C)c(OCCN2C(=O)C(=O)c3cc(C)ccc32)c1,-0.65
O=C1C=C(Nc2ccccc2)CC(c2ccc(Cl)cc2)C1 (configuration not stated),0.3
Cc1nc(-c2ccc(Cl)cc2)cs1,2.6
CC(C)(C)S(=O)(=O)/C(C#N)=C/NNS(=O)(=O)c1ccc(Cl)c(Cl)c1,-1.4
O=c1c(=O)n2c(nn1CN1CCOCC1)sc1ccccc12,4.3*
CN(C)c1ncnc(Oc2ccc(Cl)cc2)c1[N+](=O)[O-],-0.04

# Compound activity: PubChem BioAssay, Center for Chemical Genomics, University of Michigan
